# Source: PubChem BioAssay
# Calls of active or inactive are those of the source.
# How the values were obtained:
# [1] = test system: PRMT1 (protein arginine N-methyltransferase 1); assay: PRMT1 binders on small-molecule microarrays, primary screen, biochemical, small-molecule microarray, 635 nm fluorescence (AID 1088); settings: small-molecule microarray binding, higher = more signal;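 further: binding of Prmt1 protein to compounds spotted on small-molecule microarray slides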
# [2] = yeast growth modulation, basal conditions, primary screen, YJM789 clinical isolate, OD600, 24 h (AID 1089);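 further: growth of clinical yeast isolate S. cerevisiae YJM 789 seeded 1000 cells per well; test concentration not given here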; settings: S. cerevisiae YJM789 growth, higher = more signal, called active from +8 up or from −8 down
# [3] = fission yeast growth modulation, primary screen, strain 972, OD600, 24 h, no modulator (AID 1090);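 further: basal condition with compound alone and no growth modifier present; test concentration not given here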; settings: S. pombe 972 growth, higher = more signal, called active from +8 up or from −8 down
# [4] = S. cerevisiae growth modulation with rapamycin, primary screen, strain BY4716, OD600, 96 h (AID 1091); settings: higher = more signal, called active from +8 up or from −8 down; further: test concentration not given here
# [5] = target: Torsin-1A-interacting protein 2 (Homo sapiens) (UniProt Q8NFQ8); assay: LULL1 binders on small-molecule microarray, primary screen, cell lysate, human LULL1 lysate, 635/667 nm fluorescence (AID 1092); settings: hLULL1 lysate binding, 635 nm fluorescence, higher = more signal;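 further: probe is lysate of COS7 cells overexpressing human LULL1; score merges per-feature 667 nm fluorescence with signal-to-noise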
# [6] = E. coli growth modulation, two-sided OD650, primary screen, E. coli filamentation project, strain DRC41, 24 h (AID 1093); settings: OD650, 24 h, higher = more signal, called active from +8 up or from −8 down;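 further: MC1000 strain lacking acrAB efflux and sulA so SOS filamentation is blocked; test concentration not given here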
# [7] = small-molecule microarray binders of probe aLefty2, primary screen, biochemical, biotinylated probe, 635/667 nm fluorescence (AID 1094); settings: higher = more signal;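 further: score merges spot fluorescence near 667 nm with spot signal-to-noise ratio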
# [8] = test system: Noggin (protein binding on small-molecule microarray); assay: Noggin binders on small-molecule microarray, primary screen, biochemical, 635/667 nm fluorescence (AID 1095); settings: 635 nm fluorescence, higher = more signal;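 further: score merges 667 nm feature fluorescence with signal to noise over triplicate slides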
# [9] = target: Neurogenic locus notch homolog protein 3 (Homo sapiens) (UniProt Q9UM47); assay: NOTCH3 binders on small-molecule microarray, primary screen, biochemical, 635/667 nm fluorescence (AID 1096); settings: NOTCH3 binding, 635 nm fluorescence, higher = more signal
# [10] = small-molecule microarray binders of probe aEGFR, primary screen, biochemical, biotinylated probe, 635/667 nm fluorescence (AID 1097); settings: higher = more signal;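 further: probe is a biotinylated anti-EGFR antibody binding compounds printed on slides; score combines fluorescence near 667 nm and signal to noise of each spot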
# [11] = test system: Plasmodium falciparum Sir2 (PF13_0152, Sir2A); assay: pfSir2 binders on small-molecule microarrays, primary screen, biochemical, small-molecule microarray, 635 nm fluorescence (AID 1098); settings: small-molecule microarray binding, fluorescence 635 nm; higher = more signal;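 further: score merges spot fluorescence intensity with its signal-to-noise ratio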
# [12] = small-molecule microarray binders of probe aDKK1, primary screen, biochemical, biotinylated probe, 635/667 nm fluorescence (AID 1099); settings: higher = more signal;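 further: score merges 667nm spot fluorescence with signal to noise across triplicate slides; reference of the scale not given here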
# [13] = small-molecule microarray binders of probe aCHRDL2, primary screen, biochemical, biotinylated probe, 635/667 nm fluorescence (AID 1100); settings: higher = more signal
# [14] = splicing luciferase reporter signal modulators, primary screen, spliceosome inhibition project, cell-based, HEK293, splice +/- reporter (AID 1101); settings: luminescence, 24 h, higher = more signal, called active from +8 up or from −8 down;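 further: HEK293 cells carrying a splicing-competent luciferase reporter gene; test concentration not given here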
# [15] = target: Fibroblast growth factor 10 (Homo sapiens) (UniProt O15520); assay: FGF10 binders on small-molecule microarrays, primary screen, biochemical, small-molecule microarray, 635 nm fluorescence (AID 1102); settings: FGF10 binding, fluorescence 635 nm, higher = more signal
# [16] = test system: glycogen synthase kinase-3 (GSK3A per assay name; protocol says GSK3B); assay: GSK3 binders on small-molecule microarrays, primary screen, biochemical, small-molecule microarray, 635 nm fluorescence, GSK3A (AID 1103); settings: small-molecule microarray binding, fluorescence 635 nm; higher = more signal; further: the record names both GSK3A and GSK3B
# [17] = target: Epidermal growth factor receptor (Homo sapiens) (UniProt P00533); assay: EGFR binders on small-molecule microarrays, primary screen, biochemical, small-molecule microarray, 635 nm fluorescence (AID 1104); settings: EGFR binding, higher = more signal;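 further: score merges 667 nm emission intensity with spot signal to noise over triplicate slides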
# [18] = target: Follistatin-related protein 3 (Homo sapiens) (UniProt O95633); assay: FSTL3 binders on small-molecule microarrays, primary screen, biochemical, small-molecule microarray, 635 nm fluorescence (AID 1105); settings: FSTL3 binding, higher = more signal;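 further: score merges emission near 667 nm and signal to noise per printed spot across three slides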
# [19] = target: Dickkopf-related protein 1 (Homo sapiens) (UniProt O94907); assay: DKK1 binders on small-molecule microarrays, primary screen, biochemical, small-molecule microarray, 635 nm fluorescence scan (AID 1106); settings: DKK1 binding, higher = more signal;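 further: score merges emission near 667 nm with signal to noise over three replicate slides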
# [20] = test system: Inhibin beta A chain (activin A); assay: INHBA (activin A) binders on microarrays, primary screen, biochemical, small-molecule microarray, 635 nm fluorescence scan (AID 1107); settings: small-molecule microarray binding, higher = more signal;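 further: mouse activin A protein probed at 4.33 µg/mL on printed slides; score merges bound-protein fluorescence near 667 nm with spot signal-to-noise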
# Sequence of Follistatin-related protein 3 (Homo sapiens) (O95633 whole entry, looked up): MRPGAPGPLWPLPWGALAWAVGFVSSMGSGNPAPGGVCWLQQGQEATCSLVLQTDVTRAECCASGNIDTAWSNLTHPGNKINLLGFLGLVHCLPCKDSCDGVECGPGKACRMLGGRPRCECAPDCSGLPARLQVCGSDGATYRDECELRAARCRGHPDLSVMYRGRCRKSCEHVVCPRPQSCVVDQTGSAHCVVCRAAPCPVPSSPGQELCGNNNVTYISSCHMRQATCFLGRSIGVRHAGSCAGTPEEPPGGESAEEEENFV
# Sequence of Torsin-1A-interacting protein 2 (Homo sapiens) (Q8NFQ8 whole entry, looked up): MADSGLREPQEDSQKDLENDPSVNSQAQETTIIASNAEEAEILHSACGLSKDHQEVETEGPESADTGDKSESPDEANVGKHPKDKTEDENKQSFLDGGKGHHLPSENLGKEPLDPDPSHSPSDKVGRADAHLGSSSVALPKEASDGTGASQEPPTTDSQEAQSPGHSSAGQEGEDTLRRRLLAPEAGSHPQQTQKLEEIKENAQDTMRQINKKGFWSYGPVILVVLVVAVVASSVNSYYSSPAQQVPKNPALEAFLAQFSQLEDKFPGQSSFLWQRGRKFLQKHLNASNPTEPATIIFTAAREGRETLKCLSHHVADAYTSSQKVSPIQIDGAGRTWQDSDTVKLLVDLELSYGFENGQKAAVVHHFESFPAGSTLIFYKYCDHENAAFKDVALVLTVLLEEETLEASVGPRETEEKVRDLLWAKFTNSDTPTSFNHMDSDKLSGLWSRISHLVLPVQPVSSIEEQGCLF
# Sequence of Fibroblast growth factor 10 (Homo sapiens) (O15520 whole entry, looked up): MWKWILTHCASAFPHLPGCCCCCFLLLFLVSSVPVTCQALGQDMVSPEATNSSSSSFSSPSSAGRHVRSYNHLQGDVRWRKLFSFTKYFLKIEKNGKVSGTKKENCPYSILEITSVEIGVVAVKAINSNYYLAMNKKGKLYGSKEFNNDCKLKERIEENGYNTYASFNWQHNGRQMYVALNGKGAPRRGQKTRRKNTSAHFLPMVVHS
# Sequence of Dickkopf-related protein 1 (Homo sapiens) (O94907 whole entry, looked up): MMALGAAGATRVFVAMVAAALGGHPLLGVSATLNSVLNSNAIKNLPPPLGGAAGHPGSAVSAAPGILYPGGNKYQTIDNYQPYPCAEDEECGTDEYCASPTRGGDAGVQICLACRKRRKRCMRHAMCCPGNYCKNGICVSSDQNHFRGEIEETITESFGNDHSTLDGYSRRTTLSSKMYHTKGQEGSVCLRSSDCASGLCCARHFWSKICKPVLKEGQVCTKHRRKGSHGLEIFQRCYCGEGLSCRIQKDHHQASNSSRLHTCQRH
# Sequence of Epidermal growth factor receptor (Homo sapiens) (P00533 whole entry, looked up): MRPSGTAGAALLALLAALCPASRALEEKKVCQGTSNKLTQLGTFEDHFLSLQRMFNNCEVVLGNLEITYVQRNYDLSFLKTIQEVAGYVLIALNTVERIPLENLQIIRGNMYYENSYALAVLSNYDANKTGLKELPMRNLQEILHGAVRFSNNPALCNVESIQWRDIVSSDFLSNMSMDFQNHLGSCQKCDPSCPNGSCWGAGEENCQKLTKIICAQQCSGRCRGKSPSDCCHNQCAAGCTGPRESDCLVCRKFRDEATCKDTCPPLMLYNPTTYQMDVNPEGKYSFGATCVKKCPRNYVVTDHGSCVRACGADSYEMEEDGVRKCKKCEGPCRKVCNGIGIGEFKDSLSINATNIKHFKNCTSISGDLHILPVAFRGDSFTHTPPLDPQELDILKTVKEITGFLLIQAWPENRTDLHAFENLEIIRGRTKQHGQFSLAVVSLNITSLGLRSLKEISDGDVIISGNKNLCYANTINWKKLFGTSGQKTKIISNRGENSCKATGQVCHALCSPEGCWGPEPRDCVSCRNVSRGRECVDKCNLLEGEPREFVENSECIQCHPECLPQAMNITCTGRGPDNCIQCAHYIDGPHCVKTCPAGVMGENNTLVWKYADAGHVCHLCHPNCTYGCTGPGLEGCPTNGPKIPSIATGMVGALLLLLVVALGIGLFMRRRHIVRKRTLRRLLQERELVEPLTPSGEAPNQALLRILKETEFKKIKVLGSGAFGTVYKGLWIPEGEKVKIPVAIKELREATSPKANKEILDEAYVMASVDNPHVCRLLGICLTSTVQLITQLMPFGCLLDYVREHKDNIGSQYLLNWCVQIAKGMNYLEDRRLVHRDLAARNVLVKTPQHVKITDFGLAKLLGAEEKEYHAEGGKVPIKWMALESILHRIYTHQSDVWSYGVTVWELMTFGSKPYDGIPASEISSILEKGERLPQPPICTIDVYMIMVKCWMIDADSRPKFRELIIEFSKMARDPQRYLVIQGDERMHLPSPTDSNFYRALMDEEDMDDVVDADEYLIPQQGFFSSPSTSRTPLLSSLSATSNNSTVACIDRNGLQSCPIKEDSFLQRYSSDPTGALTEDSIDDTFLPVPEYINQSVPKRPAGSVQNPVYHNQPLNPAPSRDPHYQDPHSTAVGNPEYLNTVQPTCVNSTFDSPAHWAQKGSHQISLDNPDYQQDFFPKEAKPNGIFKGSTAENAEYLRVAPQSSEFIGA
# Sequence of Neurogenic locus notch homolog protein 3 (Homo sapiens) (Q9UM47 whole entry, looked up): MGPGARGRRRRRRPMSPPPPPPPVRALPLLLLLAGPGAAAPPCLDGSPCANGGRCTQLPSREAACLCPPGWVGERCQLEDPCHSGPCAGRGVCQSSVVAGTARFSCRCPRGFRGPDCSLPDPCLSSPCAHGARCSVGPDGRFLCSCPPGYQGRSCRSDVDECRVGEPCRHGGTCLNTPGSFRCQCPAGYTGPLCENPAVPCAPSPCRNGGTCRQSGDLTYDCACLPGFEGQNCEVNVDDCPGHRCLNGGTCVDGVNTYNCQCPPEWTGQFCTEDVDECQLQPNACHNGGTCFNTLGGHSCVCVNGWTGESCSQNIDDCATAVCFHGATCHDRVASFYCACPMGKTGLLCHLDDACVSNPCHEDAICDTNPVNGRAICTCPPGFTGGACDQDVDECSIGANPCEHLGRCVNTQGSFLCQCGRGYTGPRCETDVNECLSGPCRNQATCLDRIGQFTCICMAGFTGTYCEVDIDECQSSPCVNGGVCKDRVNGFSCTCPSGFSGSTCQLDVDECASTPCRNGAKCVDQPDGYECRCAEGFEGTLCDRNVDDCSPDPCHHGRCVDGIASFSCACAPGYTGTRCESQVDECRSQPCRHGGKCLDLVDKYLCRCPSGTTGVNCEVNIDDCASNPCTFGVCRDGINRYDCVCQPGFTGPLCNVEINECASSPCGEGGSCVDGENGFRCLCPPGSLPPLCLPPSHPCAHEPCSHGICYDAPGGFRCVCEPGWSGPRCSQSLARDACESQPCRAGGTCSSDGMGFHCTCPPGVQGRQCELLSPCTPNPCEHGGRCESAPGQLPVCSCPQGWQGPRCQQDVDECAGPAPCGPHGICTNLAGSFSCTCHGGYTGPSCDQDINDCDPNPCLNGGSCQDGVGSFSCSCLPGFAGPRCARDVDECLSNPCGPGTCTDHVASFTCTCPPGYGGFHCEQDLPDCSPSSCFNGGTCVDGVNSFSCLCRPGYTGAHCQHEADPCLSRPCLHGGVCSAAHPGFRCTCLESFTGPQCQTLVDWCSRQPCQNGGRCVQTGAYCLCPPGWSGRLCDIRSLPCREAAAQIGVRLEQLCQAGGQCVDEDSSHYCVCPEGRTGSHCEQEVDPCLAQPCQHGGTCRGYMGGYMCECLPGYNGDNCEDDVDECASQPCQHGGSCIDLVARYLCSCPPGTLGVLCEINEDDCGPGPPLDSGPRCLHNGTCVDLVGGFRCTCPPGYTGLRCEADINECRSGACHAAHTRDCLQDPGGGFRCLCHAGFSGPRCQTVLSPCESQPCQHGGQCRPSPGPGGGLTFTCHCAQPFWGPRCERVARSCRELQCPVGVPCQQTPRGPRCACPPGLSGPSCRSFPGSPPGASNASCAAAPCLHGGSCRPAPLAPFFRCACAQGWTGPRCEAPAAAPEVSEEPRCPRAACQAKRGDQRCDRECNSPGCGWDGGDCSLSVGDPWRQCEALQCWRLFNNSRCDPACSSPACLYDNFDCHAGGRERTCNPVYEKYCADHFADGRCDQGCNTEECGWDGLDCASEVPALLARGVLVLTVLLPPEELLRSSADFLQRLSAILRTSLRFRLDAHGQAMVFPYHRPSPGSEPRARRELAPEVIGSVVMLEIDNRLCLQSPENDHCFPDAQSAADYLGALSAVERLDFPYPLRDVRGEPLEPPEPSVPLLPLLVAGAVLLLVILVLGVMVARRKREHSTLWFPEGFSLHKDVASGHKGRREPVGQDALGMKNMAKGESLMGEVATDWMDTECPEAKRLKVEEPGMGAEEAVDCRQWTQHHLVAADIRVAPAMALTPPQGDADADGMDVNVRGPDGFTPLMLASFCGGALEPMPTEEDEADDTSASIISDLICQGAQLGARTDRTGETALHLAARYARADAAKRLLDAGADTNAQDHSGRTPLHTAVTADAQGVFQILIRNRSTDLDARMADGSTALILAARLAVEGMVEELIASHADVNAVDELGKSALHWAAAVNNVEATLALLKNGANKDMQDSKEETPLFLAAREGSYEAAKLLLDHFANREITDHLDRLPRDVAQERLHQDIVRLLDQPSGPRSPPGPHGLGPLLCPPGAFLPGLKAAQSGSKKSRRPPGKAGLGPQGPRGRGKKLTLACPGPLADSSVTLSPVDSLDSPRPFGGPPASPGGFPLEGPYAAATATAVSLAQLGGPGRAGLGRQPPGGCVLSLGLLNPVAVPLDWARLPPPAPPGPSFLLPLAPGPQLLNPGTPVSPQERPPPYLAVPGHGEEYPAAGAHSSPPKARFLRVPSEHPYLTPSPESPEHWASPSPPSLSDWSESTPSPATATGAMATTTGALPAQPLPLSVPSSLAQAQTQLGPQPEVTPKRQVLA
SMILES,composite z-score [1],z-score [2],z-score [3],z-score [4],composite z-score [5],z-score [6],composite z-score [7],composite z-score [8],composite z-score [9],composite z-score [10],composite z-score [11],composite z-score [12],composite z-score [13],z-score [14],composite z-score [15],composite z-score [16],composite z-score [17],composite z-score [18],composite z-score [19],composite z-score [20]
NCCCCCNC(=O)[C@@H]1C[C@@H]2C(=O)NCC(=O)N2[C@@H]1c1ccc(O)cc1,1.53,-0.491 (inactive),-0.723 (inactive),0.124 (inactive),2.51,-0.031 (inactive),-0.145,1.37,0.892,-0.192,1.15,-0.0246,-0.128,-0.0882 (inactive),1.49,1.32,-0.318,1.22,1.63,0.294
COCCOC(=O)N1C(=O)[C@@]2(c3ccccc31)[C@H](c1ccccc1OCCO)N1[C@H](c3ccccc3)[C@H](c3ccccc3)OC(=O)[C@H]1[C@@H]2C(=O)Nc1nc2ccccc2s1,1.56,1.68 (inactive),0.981 (inactive),4.61 (inactive),2.25,2.25 (inactive),-0.0285,1.47,1.09,-0.0244,1.4,0.262,0.245,-0.968 (inactive),1.1,1.32,0.661,1.34,0.476,0.0911
C=C(COC)/C(=C/C[C@@H](OC(C)=O)c1ccc(OCCO)cc1)c1cc(C(=O)OC)ccc1OC,1.54,0.0937 (inactive),-0.51 (inactive),-0.645 (inactive),2.16,-0.018 (inactive),-0.027,1.35,1.12,-0.0728,1.22,0.455,-0.103,0.585 (inactive),1.54,0.794,0.265,1.27,0.43,0.884
C=CC[C@]1(C(=O)NCCCOC)N=C(c2ccc(OCCCO)cc2)O[C@H]1c1ccccc1N=[N+]=[N-],1.55,-0.707 (inactive),-0.688 (inactive),1.47 (inactive),3.48,0.421 (inactive),0.0482,0.444,0.935,-0.265,1.65,-0.188,0.658,-0.885 (inactive),1.44,0.746,-0.223,0.348,-0.516,1.29
COc1ccc(CCNC(=O)[C@@H]2c3ccccc3C(=O)N(C3Cc4ccccc4C3)[C@H]2c2ccc(CO)cc2)cc1,1.34,0.629 (inactive),0.0128 (inactive),0.332 (inactive),1.75,-0.141 (inactive),0.0349,-0.155,-0.145,-0.0624,0.613,-0.124,0.857,0.54 (inactive),0.0846,0.316,-0.19,0.0595,-0.337,0.832
[N-]=[N+]=NCc1ccccc1C[C@]1(C(=O)N2CCOCC2)N=C(c2ccc(OCCCO)cc2)O[C@H]1c1ccccc1N=[N+]=[N-],1.41,-1.18 (inactive),-2.26 (inactive),2.79 (inactive),3.51,0.188 (inactive),0.349,1.5,1.03,0.144,1,0.873,0.93,-0.928 (inactive),1.31,1.33,0.466,1.37,0.234,0.878
O=C1C2C=CC(C(O)c3ccc(F)cc3)N(Nc3ccccc3F)C2C(=O)N1c1ccccc1 (stereo not given),0.778,0.105 (inactive),-0.268 (inactive),0.0787 (inactive),3.48,-0.42 (inactive),0.0224,-0.503,1.13,-0.0549,1.47,0.131,0.996,1.34 (inactive),0.678,-0.412,-0.609,0.396,-0.868,0.503
C[N+](C)(C)CCCC[C@@H]1NC(=O)[C@@H]2C[C@H](C(=O)NCCCCCN)[C@H](c3cccc(OCCO)c3)N2C1=O,1.28,-0.465 (inactive),-2.09 (inactive),0.371 (inactive),2.15,-0.291 (inactive),0.231,-0.0236,0.182,-0.0037,1.07,0.0277,0.356,-0.657 (inactive),1.12,1.3,-0.167,-0.144,-0.17,-0.68
C=CCOC(=O)[C@H]1[C@@H]2C(=O)O[C@@H](c3ccccc3)[C@@H](c3ccccc3)N2[C@@H](c2ccc(OCCOC(=O)[C@H]3C[C@H]4C(=O)N[C@@H](CC(C)C)C(=O)N4[C@H]3c3ccc(O)cc3)cc2)[C@]12C(=O)Nc1ccc(I)cc12,1.54,1 (inactive),-1.4 (inactive),0.333 (inactive),2.62,-1.13 (inactive),-0.282,1.67,1.12,0.0423,1.5,-0.271,-0.3,-0.281 (inactive),1.4,1.3,0.748,1.15,1.23,0.12
COC(=O)[C@@]1(Cc2ccccc2)[C@H]2c3cc(C(=O)N(C)C)n(CCSCCO)c3C[C@H]2CN1C(=O)c1ccccc1,-0.0249,-0.177 (inactive),0.536 (inactive),-0.694 (inactive),3.09,-0.842 (inactive),0.172,-0.411,-0.0488,0.0239,0.751,0.692,0.829,-1.48 (inactive),0.3,-0.205,-0.348,-0.353,-0.772,0.442
C=CCNC(=O)[C@H]1[C@@H]2C(=O)O[C@@H](c3ccccc3)[C@@H](c3ccccc3)N2[C@@H](c2ccc(O)cc2)[C@]12C(=O)N(C(=O)OCCOC)c1ccc(C#CCNC(N)=O)cc12,1.42,0.905 (inactive),0.311 (inactive),1.63 (inactive),0.922,-0.781 (inactive),0.136,0.79,0.924,0.0821,0.867,0.297,0.537,0.481 (inactive),0.855,1.11,0.157,0.999,0.936,0.969
C=CCOC(=O)[C@@H]1[C@H]2C(=O)O[C@H](c3ccccc3)[C@H](c3ccccc3)N2[C@H](c2ccc(OCCOC(=O)[C@@H]3C[C@@H]4C(=O)N[C@@H](Cc5ccccc5)C(=O)N4[C@@H]3c3ccc(O)cc3)cc2)[C@@]12C(=O)Nc1ccc(I)cc12,1.55,0.607 (inactive),1.18 (inactive),4.44 (inactive),2.06,1.37 (inactive),-0.135,1.87,1.11,-0.0828,1.46,-0.191,-0.35,-1.17 (inactive),1.16,1.19,0.711,1.38,1.03,0.518
